Measurements: PubChem BioAssay (NCI)
Compounds without any hit were thinned out: in the full panel of roughly 83,000, 20% have a hit.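 For each line, cells grew in 96-well plates with the test compound present at a single concentration for 48 hours.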 Unmarked numbers belong to inactive results. Active and inactive are the calls of the source. The calls were made as follows: active = growth percent below 10; inactive = the rest.

How the values were obtained:
Assay in all cases: NCI-60 one-dose screen, 48 h (100 = growth as untreated, 0 = no growth, -100 = all killed)
Settings in all cases: 10 µM unless noted
HCT-15 colon = test system: HCT-15 colon
HT29 colon = test system: HT29 colon
SNB-75 CNS = test system: SNB-75 CNS
SNB-19 CNS = test system: SNB-19 CNS
U251 CNS = test system: U251 CNS
PC-3 prostate = test system: PC-3 prostate
SK-MEL-5 melanoma = test system: SK-MEL-5 melanoma
UACC-62 melanoma = test system: UACC-62 melanoma
LOX IMVI melanoma = test system: LOX IMVI melanoma
SK-MEL-28 melanoma = test system: SK-MEL-28 melanoma
SK-MEL-2 melanoma = test system: SK-MEL-2 melanoma
EKVX NSCLC = test system: EKVX NSCLC
SN12C renal = test system: SN12C renal
TK-10 renal = test system: TK-10 renal
ACHN renal = test system: ACHN renal
CAKI-1 renal = test system: CAKI-1 renal
A498 renal = test system: A498 renal
CCRF-CEM leukemia = test system: CCRF-CEM leukemia
MOLT-4 leukemia = test system: MOLT-4 leukemia
UO-31 renal = test system: UO-31 renal

Compound | growth (HCT-15 colon) [%] | growth (HT29 colon) | growth (SNB-75 CNS) | growth (SNB-19 CNS) [%] | growth (U251 CNS) | growth (PC-3 prostate) [%] | growth (SK-MEL-5 melanoma) | growth (UACC-62 melanoma) | growth (LOX IMVI melanoma) | growth (SK-MEL-28 melanoma) | growth (SK-MEL-2 melanoma) | growth (EKVX NSCLC) | growth (SN12C renal) [%] | growth (TK-10 renal) | growth (ACHN renal) | growth (CAKI-1 renal) | growth (A498 renal) | growth (CCRF-CEM leukemia) | growth (MOLT-4 leukemia) | growth (UO-31 renal)
CN(C)CCC(=O)C1CC1 | 106 | 99.3% | 102% | 96 | 102% | 99.2 | 106% | 99.2% | 99% | 107% | 111% | 111% | 98.9 | 113% | 103% | 102% | 106% | 103% | 96.9% | 
COc1ccc(/C=N/Nc2c3ccccc3nc3ccccc23)cc1 | 92.6 | 93.9% | 93.4% | 92.4 | 93.4% | 83.1 | 90.4% | 91.1% | 92.9% | 108% | 82.2% | 86.9% |  | 107% | 98.9% | 88.2% | 69.6% | 90.8% | 90.3% | 76.1%
CN(C)c1ccc(C(=S)c2ccc(N(C)C)cc2)cc1 | 43 | 30.9% | 78.1% | 72.6 | 62.4% | 71.2 | 30.5% | 52.2% | 69% | 84.4% | 58.5% | 98.2% | 75.6 | 82.7% | 93.4% | 87.1% | 62.6% | 77.3% | 75.5% | 
COCCn1cc(-c2nc(-c3cn(CCOC)c4ncccc34)cs2)c2cc(F)ccc21 | 17.8 | 57.6% | 77.4% | 90.4 | 69.8% | 39.2 | 14.4% | 61.8% | 64.3% | 91% | 73.8% | 23.2% | 82.3 | 28.2% | 76.7% | 86.4% | 73.3% | 72.5% | 68.9% | 
COc1ccc(C(=O)C/C(=C\c2ccc(O)c(OC)c2)C(=O)NN)cc1 | 64.2 | 102% | 99.6% | 85 | 84.9% | 67.3 | 75% | 75.8% | 82.2% | 75.6% | 90.8% | 94% |  | 111% | 85.4% | 77.9% | 105% | 73.8% | 87.5% | 67.9%
FC(F)(F)c1[nH]ncc1-c1nc2ccc3[nH]ncc3c2c2c1CCCC2 | 12.7 | 6.93% (active) | 8.42% (active) | 17.7 | 5.69% (active) | 21 | -73.7% (active) | 9.03% (active) | -38.2% (active) | 2.24% (active) | -18.4% (active) | 3.77% (active) |  | 1.15% (active) | 5.04% (active) | 9.85% (active) | -60.5% (active) | 6.43% (active) | -30% (active) | -26.8% (active)
N#Cc1ccc(O)c(C2=NCC(c3ccc(-c4ccccc4)cc3)O2)c1 (configuration not stated) | 24.6 | 18.1% | 26.2% | 18 | 4.51% (active) | 25.5 | 3.96% (active) | -5.35% (active) | 11.8% | 23.7% | -4.74% (active) | 15.6% | 29.8 | 12.4% | 11.6% | 3.1% (active) | 48.6% | 11.6% | 0.755% (active) | 
Nc1[nH]nc2nc(-c3ccccc3)n3c4ccccc4nc3c12 | 101 | 104% | 87.7% | 106 | 102% | 95.2 | 92.8% | 88.7% | 99.7% | 117% | 98.8% | 78% | 104 | 110% | 89% | 83.1% | 89.2% | 102% | 97.9% | 
